The record followed here is PubChem BioAssay (NCI).

What all share (assay): NCI-60 one-dose screen, 48 h (100 = growth as untreated, 0 = no growth, -100 = all killed)
For experiment [1], the system named is A549/ATCC NSCLC. As to conditions: 10 µM unless noted.
For experiment [2], the system named is DU-145 prostate. Particulars: 10 µM unless noted.
The test system of experiment [3] is K-562 leukemia. Particulars: 10 µM unless noted.
Experiment [4] relates to RXF 393 renal. As to conditions: 10 µM unless noted.
Experiment [5] concerns SF-295 CNS. Particulars: 10 µM unless noted.
The subject of experiment [6] is UACC-257 melanoma. Particulars: 10 µM unless noted.
Experiment [7] relates to HT29 colon. As to conditions: 10 µM unless noted.
The subject of experiment [8] is SNB-75 CNS. Particulars: 10 µM unless noted.
The test system of experiment [9] is SK-MEL-2 melanoma. Particulars: 10 µM unless noted.
The subject of experiment [10] is ACHN renal. As to conditions: 10 µM unless noted.
For experiment [11], the system named is CAKI-1 renal. As to conditions: 10 µM unless noted.
The subject of experiment [12] is A498 renal. Particulars: 10 µM unless noted.
The subject of experiment [13] is HL-60(TB) leukemia. As to conditions: 10 µM unless noted.
For experiment [14], the system named is OVCAR-5 ovarian. As to conditions: 10 µM unless noted.
Experiment [15] relates to OVCAR-4 ovarian. As to conditions: 10 µM unless noted.
For experiment [16], the system named is SK-OV-3 ovarian. Particulars: 10 µM unless noted.
Experiment [17] relates to HS 578T breast. As to conditions: 10 µM unless noted.
Experiment [18] deals with NCI/ADR-RES ovarian. As to conditions: 10 µM unless noted.
Experiment [19] deals with T-47D breast. Particulars: 10 µM unless noted.
Experiment [20] concerns BT-549 breast. As to conditions: 10 µM.

SMILES strings stand for the structures. The panel holds about 83,000 compounds, 20% with a hit somewhere; the sample as a whole holds those more often.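 Percent growth is the endpoint: 0 to 100 indicates growth inhibition (40 means 60% inhibition), 0 means no net growth, and negative values indicate cell death.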 Unmarked numbers belong to inactive results. The source made the active and inactive calls. How the source made its calls: active means growth percent below 10; inactive means the rest.

With `CNC(=O)Oc1cccc(N(C)C)c1`, the growth in experiment [1] was 93%; in experiment [2], 110%; in experiment [3] it was 102%; in [4] it was 103%; in experiment [5], 99.8%; in [6] it was 93.5%. Further, the growth in [7] is 106%; in experiment [8] it was 97.5%; in [9], 83.4%; in experiment [10] it was 104%; in experiment [11] it was 91.6%; in [12], 104%. Further, the growth is 103% in experiment [13]; 102% in experiment [14]; 106% in experiment [15]; 99.7% in experiment [16]; 108% in experiment [17]; 107% in experiment [18]. In addition, the growth in experiment [19] is 104%; in experiment [20], 94.1%.
For the compound `O=S(=O)(c1ccc(Cl)cc1)C(Cl)(Cl)Cl`, the growth is 56.6% in experiment [1]; 49.4% in [2]; 19.6% in [3]; -5.22% (active) in experiment [4]; 78.2% in [5]; 28.2% in [6]. Further, the growth is 12.2% in [7]; 39.6% in experiment [8]; 25.1% in experiment [9]; 26.1% in experiment [10]; -6.81% (active) in experiment [11]; 56.4% in experiment [12]. In addition, the growth in [13] was 1.02% (active); in experiment [14] it was 78.9%; in experiment [15], 61.6%; in experiment [16] it was 84.9%; in [17], 55.8%; in [18] it was 29%. Moreover, the figures for the growth in experiment [19] and in experiment [20] were 11.4% and 34.1%, respectively.
As to `S=P(NC1CCCCC1)(N1CC1)N1CC1`, the growth in experiment [1] was 101%; in experiment [2] it was 108%; in experiment [3], 61.4%; in experiment [4] it was 102%; in experiment [5], 110%; in [6] it was 116%. In addition, the growth is 101% in [7]; 93.2% in experiment [8]; 114% in [9]; 103% in [10]; 95.1% in experiment [11]; 96.2% in [12]. The growth was 91.3% in experiment [13]; 104% in experiment [14]; 100% in [15]; 131% in experiment [16]; 114% in experiment [17]; 111% in [18]. Further, the growth in experiment [19] was 106%; in experiment [20], 120%.
With `CC(/C=N/N=C(N)N)=N/N=C(N)N`, the growth in [1] was 106%; in experiment [2], 93.9%; in [3], 82.1%; in experiment [5], 93.6%; in experiment [6], 113%; in experiment [7], 91.8%. In addition, the growth in experiment [8] is 71.5%; in experiment [9], 14.8%; in experiment [10], 94.5%; in [11], 83%; in experiment [12], 90.2%; in experiment [13] it was 84.5%. The growth in experiment [14] is 84.4%; in [15], 91.9%; in experiment [16] it was 97.2%; in experiment [17], 88.6%; in experiment [18] it was 74.3%; in [19], 60.1%.
Take `COc1ccc(OC)c(/C=C(/C)[N+](=O)[O-])c1`: the growth was 75.8% in experiment [1]; 6.46% (active) in experiment [2]; 4.29% (active) in [3]; -18.5% (active) in experiment [4]; 110% in experiment [5]; 0.553% (active) in experiment [6]. The growth is -29% (active) in [7]; 77.2% in [8]; 56.4% in [9]; -27.7% (active) in experiment [10]; 6.25% (active) in experiment [11]; 110% in experiment [12]. The growth is 62.3% in [13]; 108% in experiment [14]; 64.4% in experiment [15]; 125% in [16]; 70.6% in experiment [17]; 81.1% in [18]. Besides, in [19], the growth was 19.9%.
Regarding `c1cnc2c(c1)ccc1ncccc12`, the growth in [1] is 107%; in experiment [2], 107%; in experiment [3] it was 99.8%; in experiment [5] it was 115%; in [6], 96.6%; in experiment [7] it was 109%. The growth in experiment [8] is 97.8%; in experiment [10] it was 90.7%; in experiment [11] it was 91.7%; in experiment [12] it was 207%; in experiment [13], 93.6%; in experiment [14], 148%. The growth in [15] was 109%; in experiment [16] it was 104%; in experiment [17] it was 159%; in experiment [18], 78.4%; in experiment [19], 111%; in experiment [20], 106%.
On to `CC(C)(O)/C=C/C(=O)[C@](C)(O)[C@H]1[C@H](O)C[C@@]2(C)[C@@H]3CC=C4[C@@H](C=C(O)C(=O)C4(C)C)[C@]3(C)C(=O)C[C@]12C`, for which the growth in experiment [1] is 0.767% (active); in [2], -40.2% (active); in [3], -32.4% (active); in experiment [4], 0.503% (active); in [5] it was -43.2% (active); in experiment [6], 0.414% (active). Moreover, the growth in experiment [7] was -31.1% (active); in [8], -86.6% (active); in experiment [9], -43.6% (active); in experiment [10] it was -29.9% (active); in experiment [11] it was -57.2% (active); in [12], -79.8% (active). Further, the growth in experiment [13] was -38.9% (active); in [14], -3.44% (active); in experiment [15], -45.9% (active); in [16], 5.63% (active); in experiment [17], -17.4% (active); in experiment [18], 12.2%. In addition, the values for the growth in experiment [19] and in experiment [20] were -15.3% (active) and -60.1% (active), respectively.
For `CC[C@@H](C)/C=C(C)/C=C/C(=O)c1c(O)c(-c2ccc(O)cc2)cn(O)c1=O`, the growth in [1] is 3.85% (active); in [2], 15.5%; in [3], 12.1%; in [4], 19.8%; in [5], -28.7% (active); in experiment [6] it was -29.8% (active). The growth in experiment [8] is 2.38% (active); in experiment [9] it was 59.7%; in [10], 0.29% (active); in experiment [11], -54.9% (active); in [12], 39.3%; in [16], 17.8%. Also, the growth in experiment [17] was 48%; in [18], 1.53% (active); in [19] it was 15.8%; in experiment [20] it was 18%.
